Measured values: PubChem BioAssay (EPA / NIEHS)
Activity calls are given as the source filed them. The calls were made as follows: active = hit-call score of the fitted dose curve at least 0.9, where 1 is the maximum; inactive = score below 0.9.

What follows are compounds tested on C-C motif chemokine 2 (Homo sapiens) (UniProt P13500) (assay: BSK_KF3CT_MCP1: BioMAP Diversity Plus: KF3CT Assay for Monocyte Chemoattractant Protein 1 (MCP1/CCL2) Biomarker Activity (AID 2283073)). Details: primary human keratinocytes with fibroblasts; actives raise or lower the signal.
Outline: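 Keratinocytes and foreskin fibroblasts were co-cultured, dosed with chemical, and sampled 24 h later. MCP-1 was quantified by ELISA, and the endpoint was analyzed with bidirectional fitting using DMSO as negative control.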
C=CC(=C)CCC=C(C)C was tested, and the outcome was “inactive”.
C=CCCCCCCCCC(=O)O was tested, and the outcome was “inactive”.
With CC(=O)OCCC(C)C the outcome was “inactive”.
CC(C)=CCC/C(C)=C\CO was tested, and the outcome was “inactive”.
O=C(NS(=O)(=O)/C=C/c1ccccc1)c1ccc(F)cc1Cl was tested, and the outcome was “inactive”.
Clc1nc(Cl)c(Cl)c(Cl)c1Cl was tested, and the outcome was “inactive”.
With CC[C@H](C)C(=O)O[C@H]1C[C@@H](C)C=C2C=C[C@H](C)[C@H](CC[C@@H]3C[C@@H](O)CC(=O)O3)[C@H]21 the AC50 was 32.5 µM (active).
CCCCC(CC)COC(=O)c1ccc(C(=O)OCC(CC)CCCC)cc1 (stereo unspecified) was tested, and the outcome was “inactive”.
In the case of O=C(O)c1cccc(Oc2ccccc2)c1, the outcome is reported as “inactive”.
In the case of O=C(CCCCCCCCc1cccnc1)N1CCC(C=C(c2ccccc2)c2ccccc2)CC1, the AC50 is reported as 16.9 µM (active).
CC(=O)OC[C@H]1O[C@@](COC(C)=O)(O[C@H]2O[C@H](COC(C)=O)[C@@H](OC(C)=O)[C@H](OC(C)=O)[C@H]2OC(C)=O)[C@@H](OC(C)=O)[C@@H]1OC(C)=O was tested, and the outcome was “inactive”.
NC(=O)NO was tested, and the outcome was “inactive”.
C[C@](N)(Cc1ccc(O)c(O)c1)C(=O)O was tested, and the outcome was “inactive”.
With CN(C)c1ccc(Cc2ccc(N(C)C)cc2)cc1 the outcome was “inactive”.
With O=C(OC[C@H]1O[C@@H](OC(=O)c2cc(O)c(O)c(OC(=O)c3cc(O)c(O)c(O)c3)c2)[C@H](OC(=O)c2cc(O)c(O)c(OC(=O)c3cc(O)c(O)c(O)c3)c2)[C@@H](OC(=O)c2cc(O)c(O)c(OC(=O)c3cc(O)c(O)c(O)c3)c2)[C@@H]1OC(=O)c1cc(O)c(O)c(OC(=O)c2cc(O)c(O)c(O)c2)c1)c1cc(O)c(O)c(OC(=O)c2cc(O)c(O)c(O)c2)c1 the outcome was “inactive”.
Cc1ccc(C)c(O)c1 was tested, and the outcome was “inactive”.
In the case of CC(C)=CCCC(C)CCO (stereo unspecified), the outcome is reported as “inactive”.
In the case of CC1(C)C(=O)N(Br)C(=O)N1Br, the outcome is reported as “inactive”.

Each compound was assayed on Matrix Metallopeptidase 9 (MMP9), MMP9 (gene 4318) (assay: BSK_KF3CT_MMP9: BioMAP Diversity Plus: KF3CT Assay for Matrix Metallopeptidase 9 (MMP9) Biomarker Activity (AID 2283074;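 as to AC50: MMP9 protein level quantified by ELISA in the co-culture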)). Details: primary human keratinocytes with fibroblasts; actives raise or lower the signal.
Outline: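 Values come from bidirectional fitting relative to DMSO of MMP-9 levels, which were measured by ELISA. Measurements were taken 24 h after chemical dosing of a keratinocyte and foreskin fibroblast co-culture.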
For CC(C)=CCCC(C)=CC=O, the outcome was “inactive”.
In the case of CC(C)=CCC/C(C)=C/CO, the outcome is reported as “inactive”.
In the case of CC(=O)OCCC(C)C, the outcome is reported as “inactive”.
Clc1nc(Cl)c(Cl)c(Cl)c1Cl was tested, and the outcome was “inactive”.
For O=C(O)c1cccc(Oc2ccccc2)c1, the outcome was “inactive”.
CCC(C)(C)C(=O)O[C@H]1C[C@@H](C)C=C2C=C[C@H](C)[C@H](CC[C@@H]3C[C@@H](O)CC(=O)O3)[C@H]21 was tested, and the AC50 was 31.6 µM (active).
For COCCOc1cc2cc(C(=O)NC3CCN(C(C)C)CC3)n(CC(=O)Nc3ccc(Cl)cn3)c2cn1, the outcome was “inactive”.
CCCCCCc1ccc(O)cc1O was tested, and the AC50 was 34.1 µM (active).
In the case of Nc1nc2ncc(CNc3ccc(C(=O)N[C@@H](CCC(=O)O)C(=O)O)cc3)nc2c(=O)[nH]1, the outcome is reported as “inactive”.
C[C@](N)(Cc1ccc(O)c(O)c1)C(=O)O was tested, and the outcome was “inactive”.
With O=C(OC[C@H]1O[C@@H](OC(=O)c2cc(O)c(O)c(OC(=O)c3cc(O)c(O)c(O)c3)c2)[C@H](OC(=O)c2cc(O)c(O)c(OC(=O)c3cc(O)c(O)c(O)c3)c2)[C@@H](OC(=O)c2cc(O)c(O)c(OC(=O)c3cc(O)c(O)c(O)c3)c2)[C@@H]1OC(=O)c1cc(O)c(O)c(OC(=O)c2cc(O)c(O)c(O)c2)c1)c1cc(O)c(O)c(OC(=O)c2cc(O)c(O)c(O)c2)c1 the AC50 was 6.1 µM (active).
CC[C@H]1CC[C@H](NCc2cc3c(cc2OC)[C@H]2C[C@H]2C(=O)N3C)[C@H](c2ccccc2)N1 was tested, and the outcome was “inactive”.
CC1(C)C(=O)N(Br)C(=O)N1Br was tested, and the outcome was “inactive”.
